Measurements: PubChem BioAssay (NCI)
This is part of a sample that, as a whole, favours compounds with a hit. Of some 79,000 tested, about 15% had one in any assay. The source made the active and inactive calls. No stated cut-off is given here; in the data, active means growth inhibition above about 70%; inactive means the rest.

Assay: NCI Yeast Anticancer Drug Screen. Data for the cln2 rad14 strain (AID 165);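 further: 0% = growth equal to vehicle treated cultures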
Settings: S. cerevisiae cln2 rad14 strain, at 5.0 µM (retest, dose inferred, filed as 0.5), stronger effect = higher value
How it was run: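 Growth inhibition, relative to vehicle-treated controls, is the read-out. The test organism is a yeast strain with defined genetic alterations, cln2 rad14.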

SMILES	growth inhibition
CC1(CO)CCCC2(C)C3=C(CCCC3)CCC12 (stereo not drawn)	-60% (inactive)
O=C(CCCl)Nc1cc2ccccc2oc1=O	1% (inactive)
O=[N+]([O-])c1ccccc1N=Nc1c(O)[nH]c2cccc(C(F)(F)F)c12	-60% (inactive)
CCCCCCCCC1OC1CCCCCCCC(=O)OCC1CO1 (stereo not drawn)	5% (inactive)
CCN(CC)CCNc1ccc(C)c2sc3c(OC)cccc3c(=O)c12	-2% (inactive)
OC(CCN1CCOCC1)c1ccc(Sc2ccccc2)cc1 (stereo not drawn)	53% (inactive)
[Cl-].[La+3].[O-]/N=C(\c1ccccc1)c1ccccn1.[O-]/N=C(\c1ccccc1)c1ccccn1.[O-]/N=C(\c1ccccc1)c1ccccn1	21% (inactive)
COc1ccc(NC(=O)CSC(N)=O)cc1	0% (inactive)
Fc1cccc(CSc2ncnc3c2ncn3C2CCCS2)c1 (stereo not drawn)	26% (inactive)
CC/C(=C(\CC)c1ccc(OCCN2CCOCC2)cc1)c1ccc(OCCN2CCOCC2)cc1	62% (inactive)
O=[N+]([O-])c1c(Cl)ccc2nsnc12	-56% (inactive)
COc1ccccc1NC(=O)/C(=C\N1C(=O)/C(=C/c2cc(OC)c(OC)c(OC)c2)SC1=S)C(C)=O	-28% (inactive)
O=CNC(CCCC(=O)O)Cc1cc2ccccc2c2ccccc12 (stereo not drawn)	7% (inactive)
C=C1CC2(CCCC3(CC(=C)C(=O)O3)C2(C)C)OC1=O (stereo not drawn)	15% (inactive)
CCOC(=O)Nc1cc(NC(C)/C(=N/O)c2ccccc2)c([N+](=O)[O-])c(N)n1 (stereo not drawn)	-21% (inactive)
O=C(N=Nc1cccc(Cl)c1)NNc1cccc(Cl)c1	26% (inactive)
Oc1ccc2c(ccc3ccccc32)c1	-3% (inactive)
CCc1cccc(C(C)(C)C)c1NC(=S)/N=C/C(C(=O)c1ccccc1)=C(\O)c1ccccc1	-13% (inactive)
NC(=S)N/N=C/c1cn(CCCl)c2ccccc12	2% (inactive)
COC1=Nc2ccccc2S(=O)(=O)C=C1	6% (inactive)
O=C1C2C3C=CC(C3)C2C(=NS(=O)(=O)c2ccccc2)C2C3C=CC(C3)C12 (stereo not drawn)	-1% (inactive)
NC(=Nc1ccccc1)c1ccc2c(c1)c1c(n2Cc2ccccc2)CCCC1	-5% (inactive)
NN=C(CC(O)(C(F)(F)Cl)C(F)(F)Cl)CC(O)(C(F)(F)Cl)C(F)(F)Cl	33% (inactive)

Same assay, conditions: S. cerevisiae cln2 rad14 strain, at 50.0 µM (retest, dose inferred, filed as 5.0), stronger effect = higher value

SMILES	growth inhibition
COc1ccc2c(Cc3cc(Cl)ccc3O)cncc2c1O	-4% (inactive)
Cc1ccc(NNC2=NC(=S)NC(=O)C2)cc1	95% (active)
CC#CC(=O)Nc1ccccc1CC(c1c[nH]c2ccccc12)c1c[nH]c2ccccc12	19% (inactive)
COC(=O)c1c2oc3c(C(=O)OC)cccc3nc-2cc(N)c1=O	-2% (inactive)
CCCCCC(=O)NNc1ccccc1	51% (inactive)
CN(C)CCNc1ccc2nnn3c4ccc(O)cc4c(=O)c1c23	32% (inactive)
COc1ccc2c(c1)C(=O)C[C@@H]1[C@](C)(C#N)CCC[C@]21C	10% (inactive)
CCC(=O)c1cc2ccccc2c2ccccc12	0% (inactive)
O=C1OCCCOC(=O)c2cc(ccc2O)OCC#CC#CCOc2ccc(O)c1c2	-4% (inactive)
Nc1nc(Cl)cc(NCC2(CO)CC(CCCc3ccccc3)C2)n1 (stereo not drawn)	12% (inactive)
NNC(=S)Nc1ccccc1	-4% (inactive)
CCOC(=O)c1ccc(N=Cc2cc(Cl)cc(Cl)c2O)cc1	85% (active)
CC(C(=O)N1C(=O)N(C(=O)C(C)C(O)c2ccccc2)C(c2ccccc2)C1c1ccccc1)C(O)c1ccccc1 (stereo not drawn)	89% (active)
CC(C)(C)CC(C)(C)N[P+](NC(C)(C)CC(C)(C)C)(NC(C)(C)CC(C)(C)C)NC(C)(C)CC(C)(C)C	99% (active)
C/C(=N\NC(=S)N1CCCC1)c1cnccn1	98% (active)
N=C(N)c1ccc(OCCCCOc2ccc(N)cc2Cl)cc1	38% (inactive)
CCCCCC(CN(C)C)C(O)/C=C\c1ccccc1 (stereo not drawn)	-6% (inactive)
CC1(CO)CCCC2(C)C3=C(CCCC3)CCC12 (stereo not drawn)	95% (active)
O=C(CCCl)Nc1cc2ccccc2oc1=O	13% (inactive)
O=[N+]([O-])c1ccccc1N=Nc1c(O)[nH]c2cccc(C(F)(F)F)c12	92% (active)

SMILES	growth inhibition
CCCCCCCCC1OC1CCCCCCCC(=O)OCC1CO1 (stereo not drawn)	5% (inactive)
CCN(CC)CCNc1ccc(C)c2sc3c(OC)cccc3c(=O)c12	8% (inactive)
OC(CCN1CCOCC1)c1ccc(Sc2ccccc2)cc1 (stereo not drawn)	15% (inactive)
[Cl-].[La+3].[O-]/N=C(\c1ccccc1)c1ccccn1.[O-]/N=C(\c1ccccc1)c1ccccn1.[O-]/N=C(\c1ccccc1)c1ccccn1	34% (inactive)
COc1ccc(NC(=O)CSC(N)=O)cc1	-5% (inactive)
Fc1cccc(CSc2ncnc3c2ncn3C2CCCS2)c1 (stereo not drawn)	87% (active)
CC/C(=C(\CC)c1ccc(OCCN2CCOCC2)cc1)c1ccc(OCCN2CCOCC2)cc1	64% (inactive)
O=[N+]([O-])c1c(Cl)ccc2nsnc12	84% (active)
COc1ccccc1NC(=O)/C(=C\N1C(=O)/C(=C/c2cc(OC)c(OC)c(OC)c2)SC1=S)C(C)=O	7% (inactive)
O=CNC(CCCC(=O)O)Cc1cc2ccccc2c2ccccc12 (stereo not drawn)	22% (inactive)
C=C1CC2(CCCC3(CC(=C)C(=O)O3)C2(C)C)OC1=O (stereo not drawn)	96% (active)
CCOC(=O)Nc1cc(NC(C)/C(=N/O)c2ccccc2)c([N+](=O)[O-])c(N)n1 (stereo not drawn)	98% (active)
O=C(N=Nc1cccc(Cl)c1)NNc1cccc(Cl)c1	99% (active)
Oc1ccc2c(ccc3ccccc32)c1	99% (active)
CCc1cccc(C(C)(C)C)c1NC(=S)/N=C/C(C(=O)c1ccccc1)=C(\O)c1ccccc1	45% (inactive)
NC(=S)N/N=C/c1cn(CCCl)c2ccccc12	59% (inactive)
COC1=Nc2ccccc2S(=O)(=O)C=C1	79% (active)
O=C1C2C3C=CC(C3)C2C(=NS(=O)(=O)c2ccccc2)C2C3C=CC(C3)C12 (stereo not drawn)	-3% (inactive)
NC(=Nc1ccccc1)c1ccc2c(c1)c1c(n2Cc2ccccc2)CCCC1	94% (active)
NN=C(CC(O)(C(F)(F)Cl)C(F)(F)Cl)CC(O)(C(F)(F)Cl)C(F)(F)Cl	100% (active)
